# Data reported in the supplement of paper PMC10849652.
# Of roughly 7,900 targets only a part is listed; those with a hit were picked by preference. About 0.6% of all pairs of compound and target were hits. Unmarked numbers belong to inactive results.
# Compound: NC(=O)Nc1cc(-c2cccc(F)c2)sc1C(=O)N[C@H]1CCCNC1
# Assay: log2 fold change, soluble protein after heating vs DMSO (PISA); higher = thermal stabilisation; K562 cells, 10 uM, 30 min; active = over 0.2 and 3.5 SD of the protein, either way, in both replicates (recomputed)
# Outline: (§1)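 Quantification of soluble protein used TMTpro 16plex LC-MS/MS, with channel sums equalised. Samples were the supernatant after 21,000xg for 90 min of pooled aliquots from K562 cells (2×10^6 cells/mL) treated with 10 μM compound for 30 min, heated for 3 min over 48°C-58°C, and extracted in PBS with 0.5% NP-40 at 4°C. Values, from duplicates, describe thermal stability against control samples on a log2 fold-change scale.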
# Sequence of UniProt P52333 (P52333 whole entry, looked up): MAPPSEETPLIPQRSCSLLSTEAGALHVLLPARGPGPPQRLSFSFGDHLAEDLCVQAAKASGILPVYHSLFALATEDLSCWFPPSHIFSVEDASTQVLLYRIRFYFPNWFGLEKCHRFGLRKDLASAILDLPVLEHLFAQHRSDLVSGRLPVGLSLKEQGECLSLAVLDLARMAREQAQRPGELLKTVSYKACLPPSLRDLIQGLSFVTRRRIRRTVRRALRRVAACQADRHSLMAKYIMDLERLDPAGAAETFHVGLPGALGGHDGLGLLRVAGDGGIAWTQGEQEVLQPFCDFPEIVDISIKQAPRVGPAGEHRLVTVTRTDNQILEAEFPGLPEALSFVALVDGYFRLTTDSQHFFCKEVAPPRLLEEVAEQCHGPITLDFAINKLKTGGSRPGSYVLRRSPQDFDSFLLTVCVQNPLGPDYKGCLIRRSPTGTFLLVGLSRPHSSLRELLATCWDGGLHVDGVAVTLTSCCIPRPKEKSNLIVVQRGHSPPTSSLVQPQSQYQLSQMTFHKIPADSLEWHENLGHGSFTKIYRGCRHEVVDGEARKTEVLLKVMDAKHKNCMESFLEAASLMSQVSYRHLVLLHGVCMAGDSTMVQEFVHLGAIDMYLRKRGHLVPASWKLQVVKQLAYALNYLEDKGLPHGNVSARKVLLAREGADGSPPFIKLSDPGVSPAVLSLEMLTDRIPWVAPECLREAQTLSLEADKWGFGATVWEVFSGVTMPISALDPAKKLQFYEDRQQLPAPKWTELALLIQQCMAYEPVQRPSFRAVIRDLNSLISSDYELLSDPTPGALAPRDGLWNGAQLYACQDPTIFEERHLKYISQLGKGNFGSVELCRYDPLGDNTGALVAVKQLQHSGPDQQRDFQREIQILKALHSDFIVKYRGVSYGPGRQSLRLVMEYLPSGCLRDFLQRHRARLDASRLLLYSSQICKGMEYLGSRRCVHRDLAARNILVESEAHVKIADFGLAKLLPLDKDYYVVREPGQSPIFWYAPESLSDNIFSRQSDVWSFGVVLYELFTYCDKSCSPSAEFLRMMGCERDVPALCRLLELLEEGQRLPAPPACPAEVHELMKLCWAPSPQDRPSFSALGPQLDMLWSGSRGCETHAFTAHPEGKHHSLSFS
# Sequence of UniProt O95279 (O95279 whole entry, looked up): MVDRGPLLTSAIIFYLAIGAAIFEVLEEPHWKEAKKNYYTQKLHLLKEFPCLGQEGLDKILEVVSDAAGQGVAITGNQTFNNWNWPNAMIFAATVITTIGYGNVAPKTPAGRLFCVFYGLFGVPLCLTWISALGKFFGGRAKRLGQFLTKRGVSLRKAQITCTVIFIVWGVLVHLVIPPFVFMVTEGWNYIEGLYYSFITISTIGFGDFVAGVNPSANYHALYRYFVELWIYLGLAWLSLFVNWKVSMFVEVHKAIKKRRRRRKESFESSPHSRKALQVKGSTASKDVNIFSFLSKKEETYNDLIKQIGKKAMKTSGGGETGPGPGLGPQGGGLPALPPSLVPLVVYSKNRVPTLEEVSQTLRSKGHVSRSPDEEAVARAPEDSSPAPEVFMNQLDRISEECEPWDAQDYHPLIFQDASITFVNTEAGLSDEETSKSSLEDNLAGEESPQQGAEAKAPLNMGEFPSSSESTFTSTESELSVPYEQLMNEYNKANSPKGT
# Sequence of UniProt Q9BQD3 (Q9BQD3 whole entry, looked up): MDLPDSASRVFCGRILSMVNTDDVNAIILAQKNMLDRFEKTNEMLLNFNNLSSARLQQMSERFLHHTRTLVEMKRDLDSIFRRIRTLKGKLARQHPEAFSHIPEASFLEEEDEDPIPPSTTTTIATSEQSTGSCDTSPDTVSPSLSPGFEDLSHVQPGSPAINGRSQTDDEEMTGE
# Sequence of UniProt Q12906 (Q12906 whole entry, looked up): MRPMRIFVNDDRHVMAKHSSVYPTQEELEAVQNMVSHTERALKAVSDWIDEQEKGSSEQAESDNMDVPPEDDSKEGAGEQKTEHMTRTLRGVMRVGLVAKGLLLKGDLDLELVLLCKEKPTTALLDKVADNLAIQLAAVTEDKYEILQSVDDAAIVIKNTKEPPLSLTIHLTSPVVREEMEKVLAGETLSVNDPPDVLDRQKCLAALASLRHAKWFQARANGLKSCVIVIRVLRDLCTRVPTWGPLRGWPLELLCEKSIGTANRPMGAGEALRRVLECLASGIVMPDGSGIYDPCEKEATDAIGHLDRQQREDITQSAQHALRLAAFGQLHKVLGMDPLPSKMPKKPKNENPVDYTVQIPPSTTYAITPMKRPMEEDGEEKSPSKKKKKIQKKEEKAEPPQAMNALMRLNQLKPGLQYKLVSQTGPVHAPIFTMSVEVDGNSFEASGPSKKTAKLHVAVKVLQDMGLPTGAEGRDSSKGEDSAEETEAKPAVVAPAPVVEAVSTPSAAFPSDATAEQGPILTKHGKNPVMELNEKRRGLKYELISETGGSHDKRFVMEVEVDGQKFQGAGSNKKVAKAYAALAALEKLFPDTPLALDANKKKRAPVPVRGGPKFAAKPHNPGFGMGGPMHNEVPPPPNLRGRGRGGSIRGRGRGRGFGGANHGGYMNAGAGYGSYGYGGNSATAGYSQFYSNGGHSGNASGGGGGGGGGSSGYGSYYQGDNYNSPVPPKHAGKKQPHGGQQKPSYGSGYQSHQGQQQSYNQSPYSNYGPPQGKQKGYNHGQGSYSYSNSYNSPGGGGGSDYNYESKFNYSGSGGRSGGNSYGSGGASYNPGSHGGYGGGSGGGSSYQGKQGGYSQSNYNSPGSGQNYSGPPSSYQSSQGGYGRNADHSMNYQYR
# Sequence of UniProt Q9P244 (Q9P244 whole entry, looked up): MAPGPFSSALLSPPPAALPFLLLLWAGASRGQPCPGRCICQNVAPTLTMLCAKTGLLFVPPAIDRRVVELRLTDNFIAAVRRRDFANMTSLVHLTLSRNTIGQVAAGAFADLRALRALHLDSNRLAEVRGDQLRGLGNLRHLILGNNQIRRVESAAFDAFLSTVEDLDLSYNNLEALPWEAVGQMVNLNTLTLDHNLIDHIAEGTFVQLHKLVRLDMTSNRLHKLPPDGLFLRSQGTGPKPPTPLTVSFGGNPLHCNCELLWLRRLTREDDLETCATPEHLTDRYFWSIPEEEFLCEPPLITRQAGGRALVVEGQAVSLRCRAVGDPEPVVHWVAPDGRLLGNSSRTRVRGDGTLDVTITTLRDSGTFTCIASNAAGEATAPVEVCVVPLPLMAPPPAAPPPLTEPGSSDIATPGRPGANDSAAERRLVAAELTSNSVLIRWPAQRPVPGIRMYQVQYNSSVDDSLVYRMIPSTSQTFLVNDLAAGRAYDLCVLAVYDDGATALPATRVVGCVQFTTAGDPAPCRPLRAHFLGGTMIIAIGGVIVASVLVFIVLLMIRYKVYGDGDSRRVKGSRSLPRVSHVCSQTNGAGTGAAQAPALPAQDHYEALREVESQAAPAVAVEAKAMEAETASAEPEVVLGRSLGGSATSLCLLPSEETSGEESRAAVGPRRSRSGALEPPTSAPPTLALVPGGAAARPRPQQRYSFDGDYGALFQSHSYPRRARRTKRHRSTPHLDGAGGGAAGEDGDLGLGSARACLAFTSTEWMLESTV
# Sequence of UniProt Q8NHS3 (Q8NHS3 whole entry, looked up): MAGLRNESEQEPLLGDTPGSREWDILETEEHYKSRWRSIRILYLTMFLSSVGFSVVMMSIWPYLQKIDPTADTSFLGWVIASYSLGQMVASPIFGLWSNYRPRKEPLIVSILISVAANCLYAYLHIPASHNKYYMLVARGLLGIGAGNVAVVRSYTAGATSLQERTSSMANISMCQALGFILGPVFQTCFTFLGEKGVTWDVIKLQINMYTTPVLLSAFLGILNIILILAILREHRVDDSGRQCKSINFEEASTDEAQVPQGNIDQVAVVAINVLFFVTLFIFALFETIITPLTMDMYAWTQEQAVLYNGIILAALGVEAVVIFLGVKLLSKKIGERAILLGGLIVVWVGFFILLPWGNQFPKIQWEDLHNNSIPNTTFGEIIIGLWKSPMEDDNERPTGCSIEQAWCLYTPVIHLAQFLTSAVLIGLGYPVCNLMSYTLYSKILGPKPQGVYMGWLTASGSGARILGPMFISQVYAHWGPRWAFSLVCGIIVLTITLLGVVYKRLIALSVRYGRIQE
# Sequence of UniProt Q92585 (Q92585 whole entry, looked up): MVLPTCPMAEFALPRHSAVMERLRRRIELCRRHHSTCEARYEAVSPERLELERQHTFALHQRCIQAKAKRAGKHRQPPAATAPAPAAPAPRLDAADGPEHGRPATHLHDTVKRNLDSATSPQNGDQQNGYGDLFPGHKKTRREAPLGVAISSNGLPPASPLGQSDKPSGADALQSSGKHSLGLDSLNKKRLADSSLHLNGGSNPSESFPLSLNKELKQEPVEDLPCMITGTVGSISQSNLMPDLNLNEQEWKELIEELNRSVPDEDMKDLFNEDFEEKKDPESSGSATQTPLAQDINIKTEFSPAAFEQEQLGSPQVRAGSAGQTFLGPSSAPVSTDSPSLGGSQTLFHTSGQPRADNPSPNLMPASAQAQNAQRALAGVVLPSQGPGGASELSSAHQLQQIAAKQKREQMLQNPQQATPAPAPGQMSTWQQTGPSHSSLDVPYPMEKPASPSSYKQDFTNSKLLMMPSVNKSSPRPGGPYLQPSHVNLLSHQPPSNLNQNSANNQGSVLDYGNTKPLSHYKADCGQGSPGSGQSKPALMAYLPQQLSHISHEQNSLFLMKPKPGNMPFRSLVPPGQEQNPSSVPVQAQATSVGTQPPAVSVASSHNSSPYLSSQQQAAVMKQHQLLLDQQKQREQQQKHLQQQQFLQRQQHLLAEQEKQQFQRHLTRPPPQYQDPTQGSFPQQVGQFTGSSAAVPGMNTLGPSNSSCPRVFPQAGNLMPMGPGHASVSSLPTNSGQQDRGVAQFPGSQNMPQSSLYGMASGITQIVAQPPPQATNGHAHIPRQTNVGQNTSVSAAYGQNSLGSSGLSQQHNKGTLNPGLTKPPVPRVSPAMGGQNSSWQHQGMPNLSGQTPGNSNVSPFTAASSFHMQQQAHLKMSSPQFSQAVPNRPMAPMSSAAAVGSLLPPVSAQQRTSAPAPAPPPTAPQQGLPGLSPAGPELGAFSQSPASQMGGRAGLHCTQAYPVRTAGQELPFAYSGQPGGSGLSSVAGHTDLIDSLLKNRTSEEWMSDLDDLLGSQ
row,Target,log2 fold change
1,MFSD12 isoform 3 (UniProt Q6NUT3),0.073
2,MAP4K4 isoform 6 (UniProt O95819),0.332
3,MAML1 (UniProt Q92585),0.08
4,MARCHF3 (UniProt Q86UD3),0.169
5,LRFN1 (UniProt Q9P244),-0.14
6,MCM10 (UniProt Q7L590),0.522 (active)
7,IKZF1 isoform 2 (UniProt Q13422),0.06
8,LSR isoform 3 (UniProt Q86X29),-0.531
9,MAP4K2 (UniProt Q12851),0.827 (active)
10,LAPTM4B (UniProt Q86VI4),-0.109
11,KMT5A (UniProt Q9NQR1),0.069
12,ILF3 (UniProt Q12906),0.013
13,JAK3 (UniProt P52333),0
14,LSR (UniProt M0QZL9),-0.508
15,KCNK5 (UniProt O95279),-0.066

# Compound: NC(=O)c1cnc(N[C@@H]2CCCC[C@@H]2N)nc1Nc1cccc(-n2nccn2)c1
# Assay: as above
# Outline: as §1
row,Target,log2 fold change
1,IGFBP6 (UniProt P24592),-0.079
2,MFSD12 isoform 3 (UniProt Q6NUT3),-0.159
3,MFSD8 (UniProt Q8NHS3),0.02
4,LRRFIP1 isoform 4 (UniProt Q32MZ4),0.04
5,LEPROT (UniProt O15243),-0.161
6,LAMP2 isoform 2 (UniProt P13473),-0.1
7,KIZ (UniProt Q2M2Z5),-0.067
8,LRRCC1 (UniProt Q9C099),-0.041
9,MGRN1 isoform 2 (UniProt O60291),0.11
10,KXD1 (UniProt Q9BQD3),-0.091
11,MAPK7 (UniProt Q13164),-0.25
12,IPP (UniProt Q9Y573),0.047
13,MAGEA8 (UniProt P43361),-0.135
14,MED29 (UniProt Q9NX70),0.05
15,MAP2K5 (UniProt Q13163),-0.025
16,MAPRE3 isoform 2 (UniProt Q9UPY8),-0.033
17,MBLAC1 (UniProt A4D2B0),-0.031

# Compound: NC1(c2ccc(-c3nc4ccn5c(=O)[nH]nc5c4cc3-c3ccccc3)cc2)CCC1
# Assay: as above
# Outline: as §1
row,Target,log2 fold change
1,MAP4K4 isoform 6 (UniProt O95819),0.009
2,MFSD8 (UniProt Q8NHS3),-0.115
3,LEPROT (UniProt O15243),-0.088
4,LAMP2 isoform 2 (UniProt P13473),-0.321
5,MCM10 (UniProt Q7L590),0.002
6,IKZF1 isoform 2 (UniProt Q13422),-0.109
7,LIN52 (UniProt Q52LA3),0.294
8,LSR isoform 3 (UniProt Q86X29),-0.327
9,LAPTM4B (UniProt Q86VI4),0.116
10,KXD1 (UniProt Q9BQD3),-0.237
11,LOX (UniProt P28300),-0.086
12,ILF3 (UniProt Q12906),0.331
13,JAK3 (UniProt P52333),-0.045
14,MED29 (UniProt Q9NX70),0.029
15,ING5 (UniProt Q8WYH8),-0.042
16,KCNK5 (UniProt O95279),0.16
17,MBLAC1 (UniProt A4D2B0),-0.179
18,KIF1B isoform 3 (UniProt O60333),-0.073
19,MCOLN3 (UniProt Q8TDD5),-0.254

# Compound: NCC(=O)Nc1ccc(-n2nc(C(F)(F)F)cc2-c2ccc3c(ccc4ccccc43)c2)cc1
# Assay: as above
# Outline: as §1
row,Target,log2 fold change
1,IGFBP6 (UniProt P24592),-0.13
2,MAP4K4 isoform 6 (UniProt O95819),0.228
3,MFSD8 (UniProt Q8NHS3),-0.076
4,MAML1 (UniProt Q92585),0.088
5,LAMP2 isoform 2 (UniProt P13473),-0.132
6,LRFN1 (UniProt Q9P244),-0.166
7,MCM10 (UniProt Q7L590),-0.085
8,ITPRID2 (UniProt P28290),-0.059
9,IKZF1 isoform 2 (UniProt Q13422),0.036
10,KXD1 (UniProt Q9BQD3),-0.021
11,MAGEA8 (UniProt P43361),0.034
12,JAK3 (UniProt P52333),-0.102
13,LSR (UniProt M0QZL9),-0.095
14,MBLAC1 (UniProt A4D2B0),0.242
15,KIF1B isoform 3 (UniProt O60333),-0.389

# Compound: Nc1ccccc1NC(=O)c1ccc(CNC(=O)OCc2cccnc2)cc1 [entinostat]
# Assay: as above
# Outline: as §1
row,Target,log2 fold change
1,MFSD12 isoform 3 (UniProt Q6NUT3),-0.067
2,MAP4K4 isoform 6 (UniProt O95819),0.237
3,MAML1 (UniProt Q92585),-0.104
4,MARCHF3 (UniProt Q86UD3),-0.038
5,LRFN1 (UniProt Q9P244),0.133
6,MCM10 (UniProt Q7L590),0.224
7,IKZF1 isoform 2 (UniProt Q13422),-0.006
8,LSR isoform 3 (UniProt Q86X29),-0.134
9,MAP4K2 (UniProt Q12851),0.145
10,LAPTM4B (UniProt Q86VI4),-0.126
11,KMT5A (UniProt Q9NQR1),-0.258
12,ILF3 (UniProt Q12906),0.058
13,JAK3 (UniProt P52333),-0.019
14,LSR (UniProt M0QZL9),-0.406
15,KCNK5 (UniProt O95279),0.031
